For some assays here: Entries with a potency or affinity are not part of this list.

The record followed here is ChEMBL document CHEMBL3988442, “University of Dundee, Small-Polar-MMV Screening Library” (2021).

Set-up in all cases: scale not given: direction of the effect not stated beside the values
Experiment [1] has as its target Protein translocase subunit SecA (Escherichia coli (strain K12)) (UniProt P10408). Description: Assay to Identify E. coli SecA ATPase Inhibitors. Type of experiment: functional. The note with it: 30 µM.
Experiment [2] has as its target T1, Ubiquitin-activating enzyme e1, putative (Leishmania donovani (strain BPK282A1)) (UniProt E9BSI1).
T1 sequence (whole entry): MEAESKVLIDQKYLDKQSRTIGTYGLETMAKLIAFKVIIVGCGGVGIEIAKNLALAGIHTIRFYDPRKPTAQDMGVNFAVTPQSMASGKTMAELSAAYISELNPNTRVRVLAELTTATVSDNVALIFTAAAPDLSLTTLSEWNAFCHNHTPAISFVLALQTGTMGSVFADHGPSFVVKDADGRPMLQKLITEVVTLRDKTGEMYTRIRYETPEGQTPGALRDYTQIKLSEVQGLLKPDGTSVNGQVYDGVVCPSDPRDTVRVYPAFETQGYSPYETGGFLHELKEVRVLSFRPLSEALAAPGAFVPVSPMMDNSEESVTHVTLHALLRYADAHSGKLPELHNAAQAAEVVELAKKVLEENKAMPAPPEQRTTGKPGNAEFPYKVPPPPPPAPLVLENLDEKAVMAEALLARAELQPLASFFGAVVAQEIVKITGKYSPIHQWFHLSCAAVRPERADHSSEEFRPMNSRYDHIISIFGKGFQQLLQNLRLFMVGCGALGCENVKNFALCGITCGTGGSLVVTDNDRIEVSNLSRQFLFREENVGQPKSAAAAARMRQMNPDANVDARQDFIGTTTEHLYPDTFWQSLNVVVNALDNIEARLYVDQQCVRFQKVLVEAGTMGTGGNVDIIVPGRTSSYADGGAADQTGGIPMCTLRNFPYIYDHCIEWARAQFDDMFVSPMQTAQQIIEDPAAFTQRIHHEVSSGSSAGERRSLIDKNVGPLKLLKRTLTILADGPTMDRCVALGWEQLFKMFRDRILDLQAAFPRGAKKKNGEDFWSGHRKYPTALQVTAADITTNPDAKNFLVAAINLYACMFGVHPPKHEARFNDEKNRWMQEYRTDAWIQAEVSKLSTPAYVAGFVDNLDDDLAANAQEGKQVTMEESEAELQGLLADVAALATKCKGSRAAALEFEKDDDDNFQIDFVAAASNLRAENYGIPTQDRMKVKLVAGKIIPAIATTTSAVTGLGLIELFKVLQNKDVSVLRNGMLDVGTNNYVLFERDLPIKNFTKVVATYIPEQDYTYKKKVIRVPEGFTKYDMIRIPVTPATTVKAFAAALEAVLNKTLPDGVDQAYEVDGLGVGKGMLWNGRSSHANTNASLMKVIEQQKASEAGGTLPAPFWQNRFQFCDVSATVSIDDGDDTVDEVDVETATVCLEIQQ
Description: Leishmania donovani Ubiquitin Activating Enzyme (LdE1). The class given is functional. Particulars: 30 µM.

The target in experiment [3] is AMP-activated protein kinase, AMPK (Homo sapiens) (UniProt P54646+O43741+P54619+Q9UGJ0+Q9Y478+Q13131+Q9UGI9). Nature of the experiment: AMP-dependent Kinase enzyme assay. An in vitro enzyme assay that detects ADP turnover that is directly proportional to AMPK activity. This uses naive AMPK that is activated during the assay with MK-8722. Particulars: 30 µM. Type of experiment: functional.

The target of experiment [4] is Sialic acid-binding Ig-like lectin 9 (Homo sapiens) (UniProt Q9Y336). Nature of the experiment: Hs-Siglec9 ALPHAscreen SOP 20170721. Particulars: 10 µM.
For the next experiment, the system named is Trypanosoma cruzi. Description: Trypanosoma cruzi phosphomannomutase and mannose-1-phosphate guanylyltransferase assay. Type of experiment: functional. The note with it: 10 µM.
The target in experiment [5] is T2, Arginase-2, mitochondrial (Homo sapiens) (UniProt P78540).
T2 sequence (whole entry): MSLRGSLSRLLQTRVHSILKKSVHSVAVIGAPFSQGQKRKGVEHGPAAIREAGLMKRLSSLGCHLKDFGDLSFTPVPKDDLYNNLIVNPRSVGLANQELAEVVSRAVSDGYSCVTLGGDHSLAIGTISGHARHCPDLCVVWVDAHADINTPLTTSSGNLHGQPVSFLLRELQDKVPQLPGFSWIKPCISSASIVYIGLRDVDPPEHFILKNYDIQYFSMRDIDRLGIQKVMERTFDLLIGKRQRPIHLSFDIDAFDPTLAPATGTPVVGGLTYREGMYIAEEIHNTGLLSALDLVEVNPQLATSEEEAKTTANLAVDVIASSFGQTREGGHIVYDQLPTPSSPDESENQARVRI
Description: in vitro enzyme assay to detect the production of urea directly proportional to the activity of Arginase II. Also: in the data most compounds retested in dose-response had high values. Type of experiment: functional. Particulars: 33.3 µM.

For experiment [6], the target named is T3, Proteasome subunit beta (Trypanosoma cruzi) (UniProt O96673).
T3 sequence (whole entry): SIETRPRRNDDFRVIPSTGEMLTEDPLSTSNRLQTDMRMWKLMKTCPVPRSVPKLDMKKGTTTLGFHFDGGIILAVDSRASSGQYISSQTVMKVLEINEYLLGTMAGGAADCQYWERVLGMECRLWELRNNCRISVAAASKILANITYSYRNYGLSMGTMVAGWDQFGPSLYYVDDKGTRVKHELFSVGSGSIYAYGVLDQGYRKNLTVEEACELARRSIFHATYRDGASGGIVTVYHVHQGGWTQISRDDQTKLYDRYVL
Description: Trypanosoma cruzi proteasome chymotrypsin-like activity (TcProtChymo) assay. Also: in the data most compounds retested in dose-response had high values. Type of experiment: functional. The note with it: 9.37 µM.

For the next experiment, the species on record is Homo sapiens. Description: To identify inhibition of the IFN signalling (Jak-Stat) pathway via expression of an eGFP reporter gene under the control of an IFN-stimulated response element (ISRE) containing MxA promoter. Type of experiment: functional. Particulars: 30 µM. Background: In a reporter assay the amount or activity of a reporter protein is the signal.

Experiment [7] concerns the target T4, Tyrosyl-tRNA synthetase, putative (Trypanosoma cruzi (strain CL Brener)) (UniProt Q4DSP6).
T4 sequence (whole entry): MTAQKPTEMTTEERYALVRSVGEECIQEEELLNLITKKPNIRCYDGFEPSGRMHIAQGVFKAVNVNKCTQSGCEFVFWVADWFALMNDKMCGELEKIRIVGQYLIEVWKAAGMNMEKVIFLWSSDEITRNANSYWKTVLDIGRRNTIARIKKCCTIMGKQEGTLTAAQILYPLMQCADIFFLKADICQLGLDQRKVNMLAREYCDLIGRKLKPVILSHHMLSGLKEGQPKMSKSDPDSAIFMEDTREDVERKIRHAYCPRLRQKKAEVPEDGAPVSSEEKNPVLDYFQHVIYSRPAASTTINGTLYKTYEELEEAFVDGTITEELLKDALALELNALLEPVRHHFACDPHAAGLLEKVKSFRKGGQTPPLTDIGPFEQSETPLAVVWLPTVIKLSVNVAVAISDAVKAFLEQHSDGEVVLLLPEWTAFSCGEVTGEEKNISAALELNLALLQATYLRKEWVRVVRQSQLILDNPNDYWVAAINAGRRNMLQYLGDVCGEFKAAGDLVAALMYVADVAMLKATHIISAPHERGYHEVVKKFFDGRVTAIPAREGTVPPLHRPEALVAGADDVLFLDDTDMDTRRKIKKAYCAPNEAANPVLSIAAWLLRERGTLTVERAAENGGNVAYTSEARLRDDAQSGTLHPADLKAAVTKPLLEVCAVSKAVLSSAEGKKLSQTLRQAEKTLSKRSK
Description: Trypanosoma cruzi tyrosyl tRNA synthetase (TcYRS) _High Tyrosine SOP. Also: in the data most compounds retested in dose-response had high values. Type of experiment: functional. The note with it: 30 µM.

For experiment [8], the target named is T4, Tyrosyl-tRNA synthetase, putative (Trypanosoma cruzi (strain CL Brener)). Description: Trypanosoma cruzi tyrosyl tRNA synthetase (TcYRS) SOP. The note with it: 30 µM. The class given is functional.
The target in experiment [9] is Chromo domain-containing protein 1 (Saccharomyces cerevisiae (strain ATCC 204508 / S288c) (Baker's yeast)) (UniProt P32657). Description: ScCHD-1 Enzyme Inhibition Assay. Also: in the data most compounds retested in dose-response had high values. The class given is functional. Particulars: 30 µM.
Chain of Chromo domain-containing protein 1 (Saccharomyces cerevisiae (strain ATCC 204508 / S288c) (Baker's yeast)) (P32657 whole entry, the tested form may be a part): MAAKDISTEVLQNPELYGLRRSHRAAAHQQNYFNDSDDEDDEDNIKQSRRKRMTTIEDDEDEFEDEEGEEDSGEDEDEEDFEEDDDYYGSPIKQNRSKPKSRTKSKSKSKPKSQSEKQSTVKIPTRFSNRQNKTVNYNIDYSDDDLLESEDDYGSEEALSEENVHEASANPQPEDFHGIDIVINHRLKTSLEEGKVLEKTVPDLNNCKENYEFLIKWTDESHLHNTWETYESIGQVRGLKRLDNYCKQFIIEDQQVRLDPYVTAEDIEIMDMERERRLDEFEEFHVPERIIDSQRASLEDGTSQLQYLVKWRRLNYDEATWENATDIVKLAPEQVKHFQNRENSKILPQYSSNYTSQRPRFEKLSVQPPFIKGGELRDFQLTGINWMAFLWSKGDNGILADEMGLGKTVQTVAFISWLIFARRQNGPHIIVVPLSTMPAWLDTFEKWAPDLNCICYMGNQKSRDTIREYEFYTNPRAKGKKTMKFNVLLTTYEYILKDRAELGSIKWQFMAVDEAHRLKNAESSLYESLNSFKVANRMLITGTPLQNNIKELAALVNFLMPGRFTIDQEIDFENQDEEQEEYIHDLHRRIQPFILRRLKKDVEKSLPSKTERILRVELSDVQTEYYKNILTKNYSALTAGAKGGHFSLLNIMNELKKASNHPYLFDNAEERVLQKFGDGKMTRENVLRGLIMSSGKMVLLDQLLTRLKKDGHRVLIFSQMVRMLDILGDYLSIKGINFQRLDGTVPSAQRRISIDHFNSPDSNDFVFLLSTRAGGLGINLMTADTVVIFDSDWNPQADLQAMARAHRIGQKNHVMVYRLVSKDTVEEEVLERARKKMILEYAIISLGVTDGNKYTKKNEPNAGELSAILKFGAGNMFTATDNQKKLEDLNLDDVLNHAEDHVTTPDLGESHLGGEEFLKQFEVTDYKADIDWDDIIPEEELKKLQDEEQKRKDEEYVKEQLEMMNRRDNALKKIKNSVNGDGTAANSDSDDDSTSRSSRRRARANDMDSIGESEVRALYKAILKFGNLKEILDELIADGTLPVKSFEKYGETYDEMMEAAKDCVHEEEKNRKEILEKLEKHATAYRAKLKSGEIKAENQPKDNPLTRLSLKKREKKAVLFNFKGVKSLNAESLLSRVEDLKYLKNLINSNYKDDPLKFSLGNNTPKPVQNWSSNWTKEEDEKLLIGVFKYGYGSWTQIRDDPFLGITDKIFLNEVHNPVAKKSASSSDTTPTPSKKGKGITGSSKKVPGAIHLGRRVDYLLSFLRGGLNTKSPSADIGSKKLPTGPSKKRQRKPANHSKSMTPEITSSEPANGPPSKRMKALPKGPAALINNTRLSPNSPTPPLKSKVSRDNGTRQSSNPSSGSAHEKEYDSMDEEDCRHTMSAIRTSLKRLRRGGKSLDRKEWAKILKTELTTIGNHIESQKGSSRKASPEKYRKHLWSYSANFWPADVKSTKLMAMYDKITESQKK

Chain of Protein translocase subunit SecA (Escherichia coli (strain K12)) (P10408 whole entry): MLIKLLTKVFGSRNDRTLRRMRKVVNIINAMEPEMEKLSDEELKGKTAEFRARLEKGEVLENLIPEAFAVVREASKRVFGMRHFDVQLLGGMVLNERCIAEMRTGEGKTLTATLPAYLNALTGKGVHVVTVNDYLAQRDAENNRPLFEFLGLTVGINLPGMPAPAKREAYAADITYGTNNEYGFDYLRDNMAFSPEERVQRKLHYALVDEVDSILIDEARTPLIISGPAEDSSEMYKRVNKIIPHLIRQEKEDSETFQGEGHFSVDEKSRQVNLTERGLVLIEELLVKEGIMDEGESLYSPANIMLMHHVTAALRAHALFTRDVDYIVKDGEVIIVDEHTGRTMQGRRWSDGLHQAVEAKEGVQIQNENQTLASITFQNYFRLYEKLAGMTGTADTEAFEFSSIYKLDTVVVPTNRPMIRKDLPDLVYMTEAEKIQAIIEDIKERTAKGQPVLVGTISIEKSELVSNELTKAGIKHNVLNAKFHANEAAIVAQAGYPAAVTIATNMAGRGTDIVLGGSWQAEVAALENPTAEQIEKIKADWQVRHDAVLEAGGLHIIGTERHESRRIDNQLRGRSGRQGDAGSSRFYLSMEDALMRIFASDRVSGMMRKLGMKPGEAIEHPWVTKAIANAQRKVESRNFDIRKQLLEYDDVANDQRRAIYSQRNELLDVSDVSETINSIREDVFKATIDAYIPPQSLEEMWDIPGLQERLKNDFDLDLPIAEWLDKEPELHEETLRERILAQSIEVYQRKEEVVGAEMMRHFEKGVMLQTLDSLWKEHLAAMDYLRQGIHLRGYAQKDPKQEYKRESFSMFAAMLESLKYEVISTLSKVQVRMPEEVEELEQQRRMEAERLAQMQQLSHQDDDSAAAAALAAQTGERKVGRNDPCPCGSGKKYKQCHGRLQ
Chain of Sialic acid-binding Ig-like lectin 9 (Homo sapiens) (Q9Y336 whole entry): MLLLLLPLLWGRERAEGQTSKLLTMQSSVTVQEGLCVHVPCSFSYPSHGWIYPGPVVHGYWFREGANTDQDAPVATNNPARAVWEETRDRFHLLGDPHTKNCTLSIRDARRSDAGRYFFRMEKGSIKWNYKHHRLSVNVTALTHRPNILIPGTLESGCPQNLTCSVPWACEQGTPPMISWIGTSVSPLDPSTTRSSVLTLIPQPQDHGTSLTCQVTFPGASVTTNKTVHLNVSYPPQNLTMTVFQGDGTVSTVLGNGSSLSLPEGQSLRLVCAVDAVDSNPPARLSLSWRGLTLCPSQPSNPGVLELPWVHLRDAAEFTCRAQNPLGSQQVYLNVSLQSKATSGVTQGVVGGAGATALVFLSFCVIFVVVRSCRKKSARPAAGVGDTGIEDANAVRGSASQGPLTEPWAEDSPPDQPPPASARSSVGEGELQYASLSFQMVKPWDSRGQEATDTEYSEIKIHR

On to `c1ccc(-n2nnnc2CN2CCCC(Cn3cncn3)C2)cc1` (configuration not stated), for which the Percent Effect in experiment [1] is -1.71%; in experiment [2], 6.33%; in [3], 5.51%; in [4], 4.14%; with Trypanosoma cruzi, -5.03%; in [5], 0.645%. Also, the Percent Effect was 9.61% in experiment [6]; 4.63% in the experiment filed under Homo sapiens; 3.12% in [7]; 10.1% in experiment [8]; -17.9% in experiment [9].
`CC(NC(=O)NCCCn1cccn1)c1cccnc1` (configuration not stated): the Percent Effect is -4.3% in [1]; -2.67% in [2]; -0.757% in [3]; -5.85% in experiment [4]; -4.77% in the experiment on Trypanosoma cruzi; -3.12% in experiment [5]. The Percent Effect in experiment [6] is 7.85%; in the experiment filed under Homo sapiens, 1.99%; in [7], -1.64%; in experiment [8] it was -6.17%; in [9], 6.57%.
`CCc1noc(CNc2ccc(F)cc2OCC2CC2)n1`: the Percent Effect is 0.992% in experiment [1]; 18.9% in experiment [2]; -7.79% in experiment [3]; 18.2% in experiment [4]; -1.54% in the experiment on Trypanosoma cruzi; 7.14% in experiment [5]. Further, the Percent Effect is 9.83% in experiment [6]; 10.8% in the experiment listed under Homo sapiens; 1.59% in experiment [7]; 12.2% in experiment [8]; -3.79% in experiment [9].
Regarding `Cc1ccccc1NS(=O)(=O)c1cc2c(c(C(=O)O)c1)OCCO2`, the Percent Effect is -8.46% in [1]; 7.89% in [2]; 0.578% in experiment [3]; -1.17% in [4]; -7.19% with Trypanosoma cruzi; -6.47% in experiment [5]. Further, the Percent Effect in [6] came out at 5.67%; in the experiment listed under Homo sapiens it was 2.34%; in [7], 2.46%; in [8] it was 1.24%; in experiment [9] it was 3.8%.
For the molecule `Cn1c(Cn2cccn2)nnc1C1CCCN(c2ccncc2)C1` (configuration not stated), the Percent Effect in [1] is -2.64%; in experiment [2], 2.7%; in experiment [3], -4%; in experiment [4], 11.4%; in the experiment on Trypanosoma cruzi it was 3.86%; in [5] it was -1.43%. In addition, the Percent Effect was 17.6% in experiment [6]; 11.9% in the experiment filed under Homo sapiens; 6.88% in experiment [7]; 19.5% in experiment [8]; -1.63% in experiment [9].
As for `COC(=O)c1cc(C(=O)N2CCCCCC2)n(-c2ccccc2)n1`, the Percent Effect in experiment [1] is -5.27%; in experiment [2], 2.63%; in [3], 0.404%; in experiment [4] it was 4.54%; in the experiment with Trypanosoma cruzi, -5.08%; in experiment [5], 1.92%. The Percent Effect in experiment [6] is -3.51%; in the experiment listed under Homo sapiens, 18.4%; in experiment [7] it was 2.45%; in [8] it was 9.76%; in [9], -1.11%.
On to `CCc1cc(N[C@H]2CC[C@H](O)CC2)n2nc(C)c(C)c2n1`, for which the Percent Effect in experiment [1] was -3.74%; in experiment [2], 1.39%; in [3] it was 0.211%; in experiment [4] it was -3.49%; in the experiment with Trypanosoma cruzi, -2.82%; in experiment [5], -0.442%. For the same molecule, the Percent Effect in [6] is 5.09%; in the experiment listed under Homo sapiens, -20.9%; in [7], -9.47%; in [8], 10.3%; in [9], -3.52%.
